PubChem BioAssay AID1159580 (chemical genetic matrix, 2015)
About 2,000 (36%) of roughly 5,500 compounds were called active. Not shown: some 18% with an inconclusive outcome. No stated cut-off is given here; in the data, active means normalized growth mostly below about 0.91 (no sharp cut-off); inconclusive means no clear call, values can overlap the other calls; inactive means mostly above about 0.92. The list shows a part of the results.

Experiment: chemical genetic growth profiling, strain panel (AID 1159580);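 further: tested at 20 µM; growth read once vehicle control cultures reached saturation at 30 °C; 1 = growth at the plate median or of vehicle wells; lower values mean less growth of the strain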
Details: S. cerevisiae deletion strains, growth OD
[1] = locus YAL021C, strain ccr4, active compounds read low
[2] = locus YAL026C, strain drs2, active compounds read low
[3] = locus YAL030W, strain snc1, active compounds read low
[4] = locus YBL061C, strain skt5, active compounds read low
[5] = locus YBR009C, strain hhf1, active compounds read low
[6] = locus YBR023C, strain chs3, active compounds read low
[7] = locus YBR171W, strain sec66, active compounds read low
[8] = locus YBR231C, strain swc5, active compounds read low
[9] = locus YBR279W, strain paf1, active compounds read low
[10] = locus YCL011C, strain gbp2, active compounds read low
[11] = locus YCL016C, strain dcc1, active compounds read low
[12] = locus YCL061C, strain MRC1, active compounds read low
[13] = locus YCL069W, strain vba3, active compounds read low
[14] = locus YCR088W, strain abp1, active compounds read low
[15] = locus YDL005C, strain med2, active compounds read low
[16] = locus YDL040C, strain nat1, active compounds read low
[17] = locus YDR001C, strain nth1, active compounds read low
[18] = locus YDR069C, strain doa4, active compounds read low
[19] = locus YDR137W, strain rgp1, active compounds read low
[20] = locus YDR159W, strain sac3, active compounds read low
[21] = locus YDR297W, strain sur2, active compounds read low
[22] = locus YDR334W, strain swr1, active compounds read low
[23] = locus YDR335W, strain msn5, active compounds read low
[24] = locus YDR392W, strain spt3, active compounds read low
[25] = locus YEL003W, strain gim4, active compounds read low
[26] = locus YEL037C, strain rad23, active compounds read low
[27] = locus YEL061C, strain CIN8 (second series), active compounds read low
[28] = locus YER015W, strain faa2, active compounds read low
[29] = locus YER016W, strain bim1, active compounds read low
[30] = locus YER111C, strain swi4, active compounds read low
[31] = locus YER155C, strain BEM2 (second series), active compounds read low
[32] = locus YFR010W, strain ubp6, active compounds read low
[33] = locus YGL167C, strain pmr1, active compounds read low
[34] = locus YGL173C, strain kem1, active compounds read low
[35] = locus YGL227W, strain vid30, active compounds read low
[36] = locus YGL240W, strain doc1, active compounds read low
[37] = locus YGL253W, strain hxk2, active compounds read low
[38] = locus YHR013C, strain ard1, active compounds read low
[39] = locus YHR027C, strain rpn1, active compounds read low
[40] = locus YHR030C, strain SLT2, active compounds read low
[41] = locus YHR079C, strain IRE1, active compounds read low
[42] = locus YHR142W, strain chs7, active compounds read low
[43] = locus YJL092W, strain hpr5, active compounds read low
[44] = locus YJL095W, strain BCK1 (second series), active compounds read low
[45] = locus YJL095W, strain BCK1, active compounds read low
[46] = locus YJL115W, strain asf1, active compounds read low
[47] = locus YJL129C, strain trk1, active compounds read low
[48] = locus YJL154C, strain vps35, active compounds read low
[49] = locus YJL164C, strain tpk1, active compounds read low
[50] = locus YJL166W, strain qcr8, active compounds read low
[51] = locus YJR066W, strain TOR1, active compounds read low
[52] = locus YKL160W, strain elf1, active compounds read low
[53] = locus YKR026C, strain gcn3, active compounds read low
[54] = locus YKR091W, strain srl3, active compounds read low
[55] = locus YLL001W, strain dnm1, active compounds read low
[56] = locus YLL026W, active compounds read low
[57] = locus YLL041C, strain sdh2, active compounds read low
[58] = locus YLR027C, strain aat2, active compounds read low
[59] = locus YLR113W, strain HOG1, active compounds read low
[60] = locus YLR221C, strain rsa3, active compounds read low
[61] = locus YLR258W, strain gsy2, active compounds read low
[62] = locus YLR262C, strain YPT6 (second series), active compounds read low
[63] = locus YLR320W, strain mms22, active compounds read low
[64] = locus YLR342W, strain FKS1, active compounds read low
[65] = locus YLR357W, strain rsc2, active compounds read low
[66] = locus YLR370C, strain arc18, active compounds read low
[67] = locus YLR384C, strain iki3, active compounds read low
[68] = locus YML120C, strain ndi1, active compounds read low
[69] = locus YMR058W, strain fet3, active compounds read low
[70] = locus YMR125W, strain sto1, active compounds read low
[71] = locus YMR129W, active compounds read low
[72] = locus YMR205C, strain PFK2, active compounds read low
[73] = locus YMR231W, strain pep5, active compounds read low
[74] = locus YNL071W, strain lat1, active compounds read low
[75] = locus YNL183C, strain NPR1, active compounds read low
[76] = locus YNL209W, strain ssb2, active compounds read low
[77] = locus YNL248C, strain rpa49, active compounds read low
[78] = locus YNL322C, strain KRE1 (second series), active compounds read low
[79] = locus YNR049C, strain mso1, active compounds read low
[80] = locus YOR001W, strain rrp6, active compounds read low
[81] = locus YOR070C, strain gyp1, active compounds read low
[82] = locus YOR080W, strain dia2, active compounds read low
[83] = locus YOR083W, strain WHI5, active compounds read low
[84] = locus YOR106W, strain vam3, active compounds read low
[85] = locus YOR231W, strain MKK1, active compounds read low
[86] = locus YOR265W, strain rbl2, active compounds read low
[87] = locus YOR270C, strain vph1, active compounds read low
[88] = locus YOR290C, strain snf2, active compounds read low
[89] = locus YPL051W, strain arl3, active compounds read low
[90] = locus YPL078C, strain atp4, active compounds read low
[91] = locus YPL106C, strain sse1, active compounds read low
[92] = locus YPL240C, strain hsp82, active compounds read low
[93] = locus YPL256C, strain CLN2, active compounds read low

Measured: normalized growth

COc1cc(/C=C/C(=O)/C=C(O)/C=C/c2ccc(O)c(OC)c2)ccc1O
inactive: [51] 0.828
active: [1] 0.0789 | [2] 0.118 | [3] 0.157 | [4] 0.175 | [5] 0.149 | [6] 0.172 | [7] 0.132 | [8] 0.091 | [9] 0.307 | [10] 0.184 | [11] 0.4 | [12] 0.216 | [13] 0.224 | [14] 0.265 | [15] 0.089 | [16] 0.0875 | [17] 0.249 | [18] 0.0822 | [19] 0.149 | [20] 0.112 | locus YDR195W, strain ref2 0.156 | [21] 0.187 | [22] 0.109 | [23] 0.0992 | [24] 0.14 | [25] 0.0989 | [26] 0.155 | [27] 0.243 | [28] 0.119 | [29] 0.396 | [30] 0.094 | [31] 0.242 | [32] 0.187 | [33] 0.177 | [34] 0.107 | [35] 0.507 | [36] 0.399 | [37] 0.224 | [38] 0.178 | [39] 0.0816 | [40] 0.653 | [41] 0.574 | [42] 0.0884 | [43] 0.222 | [44] 0.0924 | [45] 0.546 | [46] 0.313 | [47] 0.108 | [48] 0.251 | [49] 0.143 | [50] 0.0762 | [52] 0.433 | [53] 0.229 | [54] 0.304 | [55] 0.212 | [56] 0.131 | [57] 0.0974 | [58] 0.161 | [59] 0.227 | [60] 0.204 | [61] 0.17 | [62] 0.142 | [63] 0.163 | [64] 0.173 | [65] 0.34 | [66] 0.171 | [67] 0.155 | [68] 0.115 | [69] 0.0838 | [70] 0.16 | [71] 0.276 | [72] 0.134 | [73] 0.134 | [74] 0.269 | [75] 0.761 | [76] 0.0983 | [77] 0.443 | [78] 0.16 | [79] 0.175 | [80] 0.139 | [81] 0.416 | [82] 0.0852 | [83] 0.203 | [84] 0.0922 | [85] 0.575 | [86] 0.159 | [87] 0.115 | [88] 0.101 | [89] 0.118 | [90] 0.182 | [91] 0.251 | [92] 0.294 | [93] 0.494

COc1cc(O)c(C(=O)/C=C/c2ccc(OC)c(O)c2)c(OC)c1
active: [2] 0.906 | [5] 0.846 | [6] 0.912 | locus YDR195W, strain ref2 1.17 [resistant] | [24] 0.413 | [31] 0.765 | [37] 0.806 | [42] 0.712 | [44] 0.86 | [47] 0.852 | [49] 0.842 | [50] 0.799 | locus YJL187C, strain SWE1, active compounds read low 0.914 | [52] 0.893 | [55] 0.891 | [56] 0.857 | [58] 0.841 | [60] 0.79 | [61] 0.903 | [62] 0.752 | [63] 0.793 | [68] 0.828 | [69] 0.847 | [72] 0.845 | [74] 0.566 | [81] 0.895 | [83] 0.859 | [84] 0.822 | [88] 0.751 | [89] 0.856 | [90] 0.796
inactive: [1] 0.994 | [3] 0.961 | [4] 0.939 | [7] 0.993 | [8] 0.925 | [9] 0.965 | [10] 0.91 | [11] 0.971 | [12] 0.954 | [13] 0.946 | [14] 0.995 | [15] 1.01 | [16] 1.01 | [17] 0.992 | [18] 1.06 | [19] 0.912 | [20] 0.929 | [21] 1.01 | [22] 0.983 | [23] 0.935 | [25] 0.927 | [26] 0.988 | [27] 0.918 | [28] 0.956 | [29] 1.02 | [30] 0.98 | [32] 0.959 | [33] 1.02 | [34] 0.939 | [35] 0.96 | [36] 0.946 | [38] 1.02 | [39] 0.987 | [40] 0.922 | [41] 0.943 | [43] 0.957 | [45] 0.941 | [46] 1 | [48] 1.02 | [51] 0.897 | [53] 0.992 | [54] 1.01 | [57] 1.01 | [59] 0.982 | [64] 1 | [65] 0.933 | [66] 0.944 | [67] 1.03 | [70] 0.9 | [71] 0.992 | [73] 0.98 | [75] 0.958 | [76] 1.01 | [77] 0.909 | [78] 0.997 | [79] 0.997 | [80] 0.905 | [82] 1.01 | [85] 0.931 | [86] 0.988 | [87] 0.833 | [91] 0.929 | [92] 0.976 | [93] 0.942
